Source: PubChem BioAssay (EPA / NIEHS)
Inconclusive results are not listed. Active and inactive are the calls of the source. The calls were made as follows: active = hit-call score of the fitted dose curve at least 0.9, where 1 is the maximum; inconclusive = response in the unintended direction; inactive = score below 0.9.

Assays:
[1] = test system: guinea pig Histamine Receptor (H2), gene 100729734; assay: NVS_GPCR_gH2: NovaScreen (NVS) G Protein-Coupled Receptor Assay for guinea pig Histamine Receptor (H2) (AID 2283342)
Procedure, shortened: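 Guinea pig striatal membrane preparation with specific radioligand; bound counts measured by filtration and scintillation 1 h post-dosing, DMSO as baseline. Chemicals passing a 25 uM duplicate screen were titrated to a 50 uM maximum.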

[2] = target: human Constitutive Androstane Receptor (CAR), NR1I3 (gene 9970) (UniProt Q14994); assay: NVS_NR_hCAR_Antagonist: NovaScreen (NVS) Nuclear Receptor Binding Assay for human Constitutive Androstane Receptor Antagonism (CAR) (AID 2283344)
Procedure, shortened: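 Single 25 uM duplicate primary screen, with concentration-series follow-up on actives. Cell-free binding format run in antagonist mode, TR-FRET signal taken 1 h post-dose; activity is signal loss relative to DMSO.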

[3] = target: Estrogen receptor (Homo sapiens) (UniProt P03372); assay: OT_ER_ERaERa_1440: Odyssey Thera (OT) 24-hour HEK293T Protein-Complementation Assay for Estrogen Receptor-alpha/-alpha Homodimer (AID 2283349);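 also: hits raise fluorescence above DMSO for agonists and antagonists alike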
Procedure, shortened: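 Cells (HEK293T) carrying the fragment-tagged ERα LBD (aa 310-547) pair are treated with chemical for 24 hours. Nuclear and/or cytoplasmic fluorescence is then quantified on a laser scanning cytometer. Activity is scored as signal gain against DMSO.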

[4] = target: Bile acid receptor (Homo sapiens) (UniProt Q96RI1); assay: NVS_NR_hFXR_Antagonist: NovaScreen (NVS) Nuclear Receptor Binding Assay for human Farnesoid X Receptor Antagonism (FXR) (AID 2283350)
Procedure, shortened: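 Antagonist-format time-resolved FRET binding assay with extracted human receptor protein, read 1 hour after compound addition. Compounds first screened at 25 uM in duplicate, then actives tested in concentration series, with loss of signal relative to DMSO.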

[5] = target: T1, Estrogen receptor (Homo sapiens) + Estrogen receptor beta (Homo sapiens) (UniProt P03372+Q92731); assay: OT_ER_ERaERb_0480: Odyssey Thera (OT) 8-hour HEK293T Protein-Complementation Assay for Estrogen Receptor-alpha/-beta Heterodimer (AID 2283352)
Procedure, shortened: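 Increase in mean fluorescence intensity, measured by laser scanning plate cytometry, reported ER-alpha/ER-beta LBD complementation in HEK293T cells after 8 h chemical exposure. DMSO served as baseline; basal signal is low, punctate and cytoplasmic.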

[6] = target: T1, Estrogen receptor (Homo sapiens) + Estrogen receptor beta (Homo sapiens); assay: OT_ER_ERaERb_1440: Odyssey Thera (OT) 24-hour HEK293T Protein-Complementation Assay for Estrogen Receptor-alpha/-beta Homodimer (AID 2283356);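 also: heteromer of ER alpha and ER beta binding domains; hits raise reporter fluorescence and both agonists and antagonists give an increase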
Procedure, shortened: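 Heterodimerisation of ERα (aa 310-547) and ERβ (aa 263-489) ligand binding domains was tracked as fluorescence gain in stably transfected HEK293T cells following 24 h dosing, normalised to DMSO controls.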

[7] = target: human Peroxisome Proliferator-activated Receptor alpha (PPARa), PPARA (gene 5465) (UniProt Q07869); assay: NVS_NR_hPPARa: NovaScreen (NVS) Nuclear Receptor Binding Assay for human Peroxisome Proliferator-activated Receptor alpha (PPARa) (AID 2283359);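 also: activity means loss of TR-FRET signal versus DMSO baseline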
Procedure, shortened: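 TR-FRET signal measured at 1 h post-dosing; loss-of-signal versus DMSO negative control taken as activity. Extracted gene-protein, cell-free format. Initial single-point duplicates at 25 uM, then concentration-response retests.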

[8] = target: Estrogen receptor beta (Homo sapiens) (UniProt Q92731); assay: OT_ER_ERbERb_0480: Odyssey Thera (OT) 8-hour HEK293T Protein-Complementation Assay for Estrogen Receptor-beta/-beta Homodimer (AID 2283357);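 also: active means signal gain over DMSO baseline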
Procedure, shortened: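 Homodimerization of ER-beta LBD measured by protein-fragment complementation in HEK293T; 8 h dosing; fixed, Draq5 counterstain; fluorescence intensity gain over DMSO baseline, positive fitting direction; laser scanning cytometry.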

[9] = target: Estrogen receptor (Homo sapiens) (UniProt P03372); assay: OT_ER_ERaERa_0480: Odyssey Thera (OT) 8-hour HEK293T Protein-Complementation Assay for Estrogen Receptor-alpha/-alpha Homodimer (AID 2283351);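 also: rise in fluorescence from reassembled reporter fragments on ERα LBD homodimer in nucleus or whole cell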
Procedure, shortened: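 HEK293T cells stably expressing a PCA pair of ER alpha LBD (residues 310-547) were dosed for 8 hours. The gain in fluorescence intensity, nuclear for agonists and whole-cell for antagonists, was measured by laser scanning cytometry against DMSO vehicle.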

[10] = target: rat Mineralocorticoid Receptor (MR), Nr3c2 (gene 25672) (UniProt P22199); assay: NVS_NR_rMR: NovaScreen (NVS) Nuclear Receptor Binding Assay for rat Mineralocorticoid Receptor (MR) (AID 2283355)
Procedure, shortened: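 Radioligand displacement, scintillation readout; tissue source adrenalectomized rat brain supernatant. Read 24 h post-dose. Screened in duplicate at 25 uM, DMSO negative control, controls on every plate; actives re-run in concentration series.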

[11] = target: bovine Estrogen Receptor (ER), ESR1 (gene 407238) (UniProt P49884); assay: NVS_NR_bER: NovaScreen (NVS) Nuclear Receptor Binding Assay for bovine Estrogen Receptor (ER) (AID 2283345);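 also: actives lower the bound radioligand count which means they displace the ER ligand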
Procedure, shortened: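 Cell-free radioligand binding with bovine uterine membrane extracts, read 18 hours after dosing by scintillation counting. Loss of signal versus DMSO baseline indicates displacement. Primary screen run in duplicate at 25 uM, actives followed in concentration series.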

[12] = target: Estrogen receptor (Homo sapiens) (UniProt P03372); assay: NVS_NR_hER: NovaScreen (NVS) Nuclear Receptor Binding Assay for human Estrogen Receptor (ER) (AID 2283348)
Procedure, shortened: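 MCF7-derived receptor extract, radiolabelled ligand, competitive displacement. Read: scintillation counts at 18 h. DMSO = negative control/baseline. Primary 25 uM duplicate; follow-up concentration–response.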

[13] = target: Androgen Receptor/SRC-1 Co-activator, AR (gene 367) (UniProt P10275); assay: OT_AR_ARSRC1_0960: Odyssey Thera (OT) 16-hour HEK293T Protein-Complementation Assay for Androgen Receptor/SRC-1 Co-activator (AID 2283353);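 also: actives raise the signal above DMSO so potency reflects increased AR and SRC-1 complex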
Procedure, shortened: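 Endpoint is gain-of-signal N/C fluorescence ratio in the 488 nm channel versus DMSO, from at least 400 cells per image, measured 16 h post-dosing. Cells: HEK293T stably carrying split-Venus AR/SRC-1 complementation constructs.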

[14] = target: Androgen Receptor/SRC-1 Co-activator, AR (gene 367) (UniProt P10275); assay: OT_AR_ARSRC1_0480: Odyssey Thera (OT) 8-hour HEK293T Protein-Complementation Assay for Androgen Receptor/SRC-1 Co-activator (AID 2283354);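 also: hits raise the complementation signal above DMSO so AC50 marks enhancers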
Procedure, shortened: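 Split-Venus PCA, stable HEK293T, AR/SRC-1 fusions; 8 h exposure. Readout: 488nm N/C fluorescence ratio, ≥400 cells/image; fitted upward vs DMSO baseline.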

NCBI gene 100848466 = assay: NVS_NR_bPR: NovaScreen (NVS) Nuclear Receptor Binding Assay for bovine Progextron Receptor (PR) (AID 2283343);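 also: actives lower bound radioligand signal below DMSO meaning displacement of the label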
Procedure, shortened: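 Scintillation counts of bound radioligand were read 18 hours after chemical addition to membranes extracted from bovine uterus. Displacement was scored as loss of signal relative to DMSO controls. Screening began at 25 uM in duplicate.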

[15] = target: chimpanzee Androgen Receptor (AR), AR (gene 747460) (UniProt O97775); assay: NVS_NR_cAR: NovaScreen (NVS) Nuclear Receptor Binding Assay for chimpanzee Androgen Receptor (AR) (AID 2283346);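 also: radioligand displacement from AR measured by scintillation counting in a cell-free assay; a loss of bound radioligand signal versus DMSO counts as binding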
Procedure, shortened: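 Radioligand binding to chimpanzee AR expressed in Sf9/Sf21 cells, cell-free, measured 72 h after dosing by lysate-based scintillation counting. Loss of signal vs DMSO; initial duplicate screen at 25 uM, actives retested in concentration series.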

[16] = target: rat Glutamate, MK-801 Agonist Site (GluNMDA_MK801), Grin1 (gene 24408) (UniProt P35439); assay: NVS_LGIC_rGluNMDA_MK801_Agonist: NovaScreen (NVS) Ligand-Gated Ion Channel Assay for rat Glutamate, MK-801 Agonist Site (GluNMDA_MK801) (AID 2283340)
Procedure, shortened: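 Rat forebrain membrane preparation; MK-801-site radioligand binding read by filtration and scintillation after 1.5 h. Single-point 25 uM duplicate screen, followed by singleton concentration series to 50 uM max; DMSO baseline.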

[17] = target: rat Glycine Receptor, Strychnine-sensitive (GlyRStrySens), Glra1 (gene 25674) (UniProt P07727); assay: NVS_LGIC_rGlyRStrySens: NovaScreen (NVS) Ligand-Gated Ion Channel Assay for rat Glycine Receptor, Strychnine-sensitive (GlyRStrySens) (AID 2283341)
Procedure, shortened: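 Radioligand displacement on rat spinal cord membranes, 1 hr, filter scintillation read-out. Single-concentration duplicate screen at 25 uM; chemicals meeting threshold (e.g., 30% inhibition) rerun in concentration-response up to 50 uM. Loss of binding fitted versus DMSO.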

PGR (gene 5241) = PGR (gene 5241) (UniProt P06401); assay: NVS_NR_hPR: NovaScreen (NVS) Nuclear Receptor Binding Assay for human Progestron Receptor (PR) (AID 2283360);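 also: active means loss of bound radioligand signal versus DMSO baseline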
Procedure, shortened: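 Radioligand competition binding on receptor extracted from T47D cells, read by scintillation counting 18 h after dosing. Loss of signal versus DMSO; primary screen in duplicate at 25 uM, actives followed in concentration series.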

Measured: AC50

Androgen Receptor/SRC-1 Co-activator, AR (gene 367), sequence (P10275 whole entry, looked up, the tested form may be a part): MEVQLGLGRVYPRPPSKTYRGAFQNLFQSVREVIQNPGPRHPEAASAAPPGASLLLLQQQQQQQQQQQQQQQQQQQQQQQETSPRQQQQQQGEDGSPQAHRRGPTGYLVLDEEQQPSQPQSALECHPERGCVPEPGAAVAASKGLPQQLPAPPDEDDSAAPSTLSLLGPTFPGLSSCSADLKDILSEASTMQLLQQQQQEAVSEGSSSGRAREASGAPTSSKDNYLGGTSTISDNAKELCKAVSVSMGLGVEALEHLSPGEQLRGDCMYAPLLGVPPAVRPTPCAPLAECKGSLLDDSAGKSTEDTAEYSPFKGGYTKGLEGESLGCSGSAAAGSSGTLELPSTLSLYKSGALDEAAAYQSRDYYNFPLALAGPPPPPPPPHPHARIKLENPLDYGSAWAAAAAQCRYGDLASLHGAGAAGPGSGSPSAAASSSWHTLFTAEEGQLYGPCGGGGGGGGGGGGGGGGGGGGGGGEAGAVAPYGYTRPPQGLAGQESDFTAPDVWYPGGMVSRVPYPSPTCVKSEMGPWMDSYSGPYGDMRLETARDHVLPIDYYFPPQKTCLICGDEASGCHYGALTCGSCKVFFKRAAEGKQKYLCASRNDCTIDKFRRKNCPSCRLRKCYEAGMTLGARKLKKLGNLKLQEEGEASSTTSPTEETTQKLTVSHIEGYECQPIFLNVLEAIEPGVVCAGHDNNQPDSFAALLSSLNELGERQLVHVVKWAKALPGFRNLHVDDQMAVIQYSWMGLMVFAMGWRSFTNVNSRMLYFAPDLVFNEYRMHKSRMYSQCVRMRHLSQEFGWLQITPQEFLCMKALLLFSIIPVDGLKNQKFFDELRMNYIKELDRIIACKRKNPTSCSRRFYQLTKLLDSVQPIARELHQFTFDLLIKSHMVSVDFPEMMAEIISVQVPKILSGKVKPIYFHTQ
bovine Estrogen Receptor (ER), ESR1 (gene 407238), sequence (P49884 whole entry, looked up): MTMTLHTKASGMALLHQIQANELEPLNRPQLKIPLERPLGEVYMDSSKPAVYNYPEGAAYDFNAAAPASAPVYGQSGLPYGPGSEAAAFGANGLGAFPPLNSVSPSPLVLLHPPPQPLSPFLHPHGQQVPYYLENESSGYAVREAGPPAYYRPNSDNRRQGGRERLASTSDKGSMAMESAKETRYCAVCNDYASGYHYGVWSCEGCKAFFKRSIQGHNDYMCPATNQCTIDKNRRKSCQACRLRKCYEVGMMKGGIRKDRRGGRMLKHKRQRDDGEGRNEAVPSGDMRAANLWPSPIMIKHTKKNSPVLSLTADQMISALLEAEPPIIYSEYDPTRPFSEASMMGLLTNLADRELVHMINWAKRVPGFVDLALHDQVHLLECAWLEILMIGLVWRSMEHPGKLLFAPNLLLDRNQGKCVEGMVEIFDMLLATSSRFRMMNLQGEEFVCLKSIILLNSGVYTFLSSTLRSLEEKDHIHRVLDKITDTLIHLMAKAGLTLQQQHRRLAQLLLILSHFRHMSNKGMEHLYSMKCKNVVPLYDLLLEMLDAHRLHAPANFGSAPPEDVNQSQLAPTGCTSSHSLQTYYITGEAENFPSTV
Estrogen receptor beta (Homo sapiens), sequence (Q92731 whole entry, looked up, the tested form may be a part): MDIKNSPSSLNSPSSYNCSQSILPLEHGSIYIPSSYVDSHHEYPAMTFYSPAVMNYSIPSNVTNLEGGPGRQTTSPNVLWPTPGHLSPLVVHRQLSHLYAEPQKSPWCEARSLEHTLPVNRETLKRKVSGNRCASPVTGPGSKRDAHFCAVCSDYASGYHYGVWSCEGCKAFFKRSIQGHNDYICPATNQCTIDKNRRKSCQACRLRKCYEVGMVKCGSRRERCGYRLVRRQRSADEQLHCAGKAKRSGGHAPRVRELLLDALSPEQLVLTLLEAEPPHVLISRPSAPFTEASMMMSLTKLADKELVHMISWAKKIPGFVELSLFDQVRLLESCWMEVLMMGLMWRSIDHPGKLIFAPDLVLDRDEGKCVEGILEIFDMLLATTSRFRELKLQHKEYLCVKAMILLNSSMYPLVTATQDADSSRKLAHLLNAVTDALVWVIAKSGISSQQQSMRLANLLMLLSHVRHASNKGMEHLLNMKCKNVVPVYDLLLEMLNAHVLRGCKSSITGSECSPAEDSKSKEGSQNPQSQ
chimpanzee Androgen Receptor (AR), AR (gene 747460), sequence (O97775 whole entry, looked up): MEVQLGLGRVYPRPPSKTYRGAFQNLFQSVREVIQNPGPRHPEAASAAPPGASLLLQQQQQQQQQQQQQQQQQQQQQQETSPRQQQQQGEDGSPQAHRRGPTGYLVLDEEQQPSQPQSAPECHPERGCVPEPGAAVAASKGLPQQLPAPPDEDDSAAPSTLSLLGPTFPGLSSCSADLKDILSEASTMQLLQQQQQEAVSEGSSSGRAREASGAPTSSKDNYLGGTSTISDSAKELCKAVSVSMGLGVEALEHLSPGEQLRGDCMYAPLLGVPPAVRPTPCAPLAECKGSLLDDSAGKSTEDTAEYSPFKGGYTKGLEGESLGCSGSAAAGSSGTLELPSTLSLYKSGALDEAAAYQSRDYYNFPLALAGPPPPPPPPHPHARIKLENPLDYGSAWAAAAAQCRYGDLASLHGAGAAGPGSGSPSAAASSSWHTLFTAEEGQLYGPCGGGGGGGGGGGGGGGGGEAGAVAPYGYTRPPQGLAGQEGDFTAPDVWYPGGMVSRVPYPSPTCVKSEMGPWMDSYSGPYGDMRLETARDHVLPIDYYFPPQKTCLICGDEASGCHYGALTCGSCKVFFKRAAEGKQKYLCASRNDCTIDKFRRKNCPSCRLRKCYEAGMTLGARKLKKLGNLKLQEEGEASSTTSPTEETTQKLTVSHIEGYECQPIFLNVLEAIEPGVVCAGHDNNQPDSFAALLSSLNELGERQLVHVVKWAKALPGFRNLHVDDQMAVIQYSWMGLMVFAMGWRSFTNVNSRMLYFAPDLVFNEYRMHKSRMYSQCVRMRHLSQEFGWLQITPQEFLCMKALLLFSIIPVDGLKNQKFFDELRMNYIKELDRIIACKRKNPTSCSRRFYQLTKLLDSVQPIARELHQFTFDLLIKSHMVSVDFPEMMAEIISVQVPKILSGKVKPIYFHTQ
human Peroxisome Proliferator-activated Receptor alpha (PPARa), PPARA (gene 5465), sequence (Q07869 whole entry, looked up): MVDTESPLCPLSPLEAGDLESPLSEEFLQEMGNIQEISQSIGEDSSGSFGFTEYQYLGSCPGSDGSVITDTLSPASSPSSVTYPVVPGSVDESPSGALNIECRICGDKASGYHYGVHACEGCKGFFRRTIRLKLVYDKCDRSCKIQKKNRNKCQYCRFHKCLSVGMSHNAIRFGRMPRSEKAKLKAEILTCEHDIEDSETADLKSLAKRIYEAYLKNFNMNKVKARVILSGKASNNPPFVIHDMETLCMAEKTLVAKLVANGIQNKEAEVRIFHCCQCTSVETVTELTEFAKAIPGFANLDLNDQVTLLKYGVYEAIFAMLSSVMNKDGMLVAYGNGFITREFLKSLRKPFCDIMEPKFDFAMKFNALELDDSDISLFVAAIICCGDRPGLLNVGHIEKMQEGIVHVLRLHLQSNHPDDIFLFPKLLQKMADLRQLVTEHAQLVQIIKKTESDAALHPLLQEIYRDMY
Bile acid receptor (Homo sapiens), sequence (Q96RI1 whole entry, looked up): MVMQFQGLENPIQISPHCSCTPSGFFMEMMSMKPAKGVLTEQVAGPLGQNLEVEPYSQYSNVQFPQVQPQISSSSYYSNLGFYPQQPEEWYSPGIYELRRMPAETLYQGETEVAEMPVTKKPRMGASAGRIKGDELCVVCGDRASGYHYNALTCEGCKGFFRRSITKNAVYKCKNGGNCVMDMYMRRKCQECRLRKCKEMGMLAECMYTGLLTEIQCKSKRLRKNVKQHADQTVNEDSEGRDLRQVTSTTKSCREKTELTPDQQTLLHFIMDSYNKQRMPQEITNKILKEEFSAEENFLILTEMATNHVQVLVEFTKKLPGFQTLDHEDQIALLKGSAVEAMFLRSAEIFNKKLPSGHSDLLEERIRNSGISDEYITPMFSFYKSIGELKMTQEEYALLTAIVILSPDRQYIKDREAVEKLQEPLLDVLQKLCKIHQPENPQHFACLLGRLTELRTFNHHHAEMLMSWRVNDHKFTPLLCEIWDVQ
T1 sequence (P03372 whole entry, looked up, the tested form may be a part): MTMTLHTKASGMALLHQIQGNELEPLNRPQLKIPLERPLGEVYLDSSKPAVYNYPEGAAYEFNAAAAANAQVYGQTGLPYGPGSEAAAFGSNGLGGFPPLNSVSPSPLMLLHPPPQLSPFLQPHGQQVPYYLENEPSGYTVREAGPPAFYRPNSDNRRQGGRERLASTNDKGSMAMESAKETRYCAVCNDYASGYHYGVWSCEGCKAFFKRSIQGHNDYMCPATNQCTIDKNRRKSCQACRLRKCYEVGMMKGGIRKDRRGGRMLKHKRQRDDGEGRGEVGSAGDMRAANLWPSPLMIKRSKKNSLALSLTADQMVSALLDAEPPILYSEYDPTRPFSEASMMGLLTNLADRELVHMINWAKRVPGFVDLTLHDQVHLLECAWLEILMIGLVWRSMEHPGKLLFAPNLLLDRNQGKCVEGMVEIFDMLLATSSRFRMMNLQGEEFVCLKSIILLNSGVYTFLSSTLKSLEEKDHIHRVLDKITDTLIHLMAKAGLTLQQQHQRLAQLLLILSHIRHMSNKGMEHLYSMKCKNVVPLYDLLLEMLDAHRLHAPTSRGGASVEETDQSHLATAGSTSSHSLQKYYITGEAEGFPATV
T1 sequence (Q92731 whole entry, looked up, the tested form may be a part): as the sequence (Q92731 whole entry, looked up, the tested form may be a part) above

COc1ccc(OC(F)(F)F)cc1CN[C@H]1CCCN[C@H]1c1ccccc1
inactive: [2] | [3] | [5] | [6] | [7]
active: [1] 7.67 µM | [4] 40.2 µM

CC(C)NCC(O)c1ccc(O)c(O)c1 (stereo not drawn)
inactive: [1] | [8] | [7]

O=C(N[C@@H](c1ccccc1)[C@@H]1CCCCN1)c1cccc(C(F)(F)F)c1Cl
inactive: [3] | [9] | [10] | [6] | [8] | [7]
active: [2] 25 µM

CN(C)C(=O)NC1(c2ccccc2)CCN(CC[C@@]2(c3ccc(F)c(F)c3)CN(C(=O)c3ccccc3)CCO2)CC1
active: [1] 0.276 µM
inactive: [4]

Cc1ccc(-c2cc(C(F)(F)F)nn2-c2ccc(S(N)(=O)=O)cc2)cc1
inactive: [11] | [12] | [9]
active: [13] 33.7 µM | [14] 72.6 µM

CC(=O)O[C@]1(C(C)=O)CC[C@H]2[C@@H]3C=C(Cl)C4=CC(=O)[C@@H]5C[C@@H]5[C@]4(C)[C@H]3CC[C@@]21C
active: NCBI gene 100848466 0.0857 µM
inactive: [1] | [8] | [7]

Cc1cc(Cc2ccc(N)c(C)c2)ccc1N
inactive: [11]
active: [15] 25 µM | [8] 67.6 µM

O=[Si]=O
inactive: [11] | [3] | [9] | [5] | [6] | [8]

NC1CCCCC1
inactive: [16] | [3] | [9] | [5] | [6] | [8]

CN(C)C(=O)NC1(c2ccccc2)CCN(CCC[C@]2(c3ccc(Cl)c(Cl)c3)CCCN(C(=O)c3ccccc3)C2)CC1
inactive: [3] | [9] | [5] | [8]
active: [1] 0.0164 µM | [6] 2.97 µM

CS(=O)(=O)c1ccc([C@@H](C[C@H]2CCC(=O)C2)C(=O)Nc2cnccn2)cc1Cl
inactive: [3] | [9] | [5] | [6] | [8]
active: [1] 0.0043 µM

CCCCCCCCCC[N+](C)(C)[O-]
inactive: [1] | [3] | [9] | [5] | [13] | [14] | [6] | [8]

Cc1c(C)c2c(c(C)c1O)CCC(C)(COc1ccc(CC3SC(=O)NC3=O)cc1)O2 (stereo not drawn)
active: [13] 27.4 µM
inactive: [11] | [12] | [3] | [9] | [14] | [6] | [8]

CCCCCCCCCCCCCCOS(=O)(=O)O
inactive: [3] | [9] | [6] | [8]
active: NCBI gene 100848466 25 µM | [7] 3.99 µM

CCC(C)N(C)C(=O)c1cc2ccccc2c(-c2ccccc2Cl)n1 (stereo not drawn)
active: [13] 26 µM
inactive: [11] | [12] | [3] | [9] | [5] | [14] | [6] | [8] | [7]

CCc1nc(N)nc(N)c1-c1ccc(Cl)cc1
active: [17] 2.7 µM | [1] 2.94 µM
inactive: [3] | [9] | [5] | [6] | [8] | PGR (gene 5241)

CCCCC(CC)CO (stereo not drawn)
inactive: [17] | [8]

CCCCc1nc2cccnc2n1Cc1ccc(-c2ccccc2-c2nnn[nH]2)cc1
inactive: [1] | [3] | [4] | [9] | [6] | [8]

O=C(O)CN(CC(=O)O)CC(=O)O
active: [3] 10.9 µM
inactive: [9]

O=C(O)c1[nH]n(-c2ccc(S(=O)(=O)O)cc2)c(=O)c1N=Nc1ccc(S(=O)(=O)O)cc1
inactive: [3] | [9]

CCCCCCC(CCCCCCCCCCC(=O)OCC(COC(C)=O)OC(C)=O)OC(C)=O (stereo not drawn)
inactive: [3] | [9] | [6] | [8] | [7]

Nc1nc(=S)c2[nH]cnc2[nH]1
inactive: [12] | [3] | [9] | [5] | [13] | [14] | [6] | [8]

CCCCC(CC)COC(=O)CCCCCCCC(=O)OCC(CC)CCCC (stereo not drawn)
inactive: [11] | [8]

OCC(CO)n1cnc(-c2ccc(F)cc2)c1-c1ccnc(Oc2ccccc2)n1
inactive: [3] | [9] | [5] | [6] | [8]

CCCCC(CC)COP(=O)(OCC(CC)CCCC)OCC(CC)CCCC (stereo not drawn)
active: [15] 18.1 µM

COC(=O)[C@H]1[C@H]2C[C@@H]3c4[nH]c5cc(OC)ccc5c4CCN3C[C@H]2C[C@@H](OC(=O)c2cc(OC)c(OC)c(OC)c2)[C@@H]1OC
active: [15] 19.2 µM

CC1(C)C(=O)NC(=O)N1CO
inactive: [3] | [9] | [5] | [6]

CC1=C(C)S(=O)(=O)CCS1(=O)=O
inactive: [3] | [9] | [13] | [14] | [7] | PGR (gene 5241)

CC(C)OC(=O)C(C)(C)Oc1ccc(C(=O)c2ccc(Cl)cc2)cc1
active: [13] 34.4 µM
inactive: [12] | [3] | [4] | [9] | [5] | [14] | [6] | [8]
